From PubChem BioAssay AID624255 (Broad Institute, 2012) come the findings set out here.

The campaign covered roughly 77,000 compounds. About 4,600 (6%) were called active. Roughly 1% stayed inconclusive and do not appear here.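 Rule for the calls: active = mean inhibition above about 93%, with at least 55% of replicates each passing it (limit read from the data, passing the limit was not always enough); inconclusive = only one of those two conditions holds; inactive = neither condition holds.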 Shown is part of a subset that was picked to be rich in actives.

This test can be described thus: T. cruzi intracellular proliferation inhibitors, primary screen, cell-based, beta-gal Tulahuen parasites, NIH3T3 host, luminescence (AID 624255). Conditions: T. cruzi beta-gal in NIH3T3, GalScreen luminescence, 90 h; at 8.34 µM; hits give high values.
As a reminder, the inhibition is the relative decrease from the control value, in per cent. For the compound `COc1ccc(S(=O)(=O)Nc2ccc3c(c2)C(=O)N([C@@H](C)CO)C[C@H](C)[C@H](CN(C)Cc2ccc(C(=O)O)cc2)O3)cc1`, the inhibition was -6.07% (inactive). Take `O=C(C[C@H]1C[C@H]2c3cc(NC(=O)c4ccc5c(c4)OCO5)ccc3O[C@H]2[C@@H](CO)O1)NCc1cccc(F)c1`: the inhibition is 38.1% (inactive). Under `C[C@H](CO)N1C[C@H](C)[C@@H](CN(C)S(=O)(=O)c2cccs2)OCc2ccccc2-c2ccccc2C1=O` stands 24.1% (inactive); under `C[C@@H]1CN([C@H](C)CO)C(=O)c2cc(NC(=O)Nc3ccccc3)ccc2O[C@@H](C)CCCCO[C@H]1CN(C)Cc1ccc(C(F)(F)F)cc1`, 73.3% (inactive); under `C[C@@H]1CCCCO[C@H](CN(C)C)[C@H](C)CN([C@@H](C)CO)C(=O)c2cc(NC(=O)Cc3ccccc3)ccc2O1`, -33.2% (inactive).

Consider `CCNC(=O)C[C@H]1CC[C@@H](NC(=O)C2CCOCC2)[C@@H](CO)O1`, for which the inhibition was 40% (inactive). Under `CN1C(=O)c2cc(NC(=O)Nc3ccccc3Cl)ccc2OC[C@H]2O[C@@H](CC(=O)O)CC[C@H]21` stands 15.3% (inactive); under `O=C(C[C@H]1CC[C@H]2[C@@H](COC[C@H](O)CN2C(=O)c2ccccc2F)O1)NCc1ccccc1`, -22.2% (inactive).

As to `C[C@H]1CN([C@@H](C)CO)C(=O)c2cc(C#CC(C)(C)O)cnc2O[C@H]1CN(C)C(=O)CC1CC1`, the inhibition is -14.6% (inactive). As for `C[C@@H]1CN([C@@H](C)CO)S(=O)(=O)c2ccc(-c3ccncc3)cc2O[C@@H]1CN(C)C(=O)C1CCC1`, the inhibition was 76.2% (inactive). `N#Cc1cccc(-c2ccc3c(c2)[C@H]2[C@H](CCN2S(=O)(=O)c2ccc(F)cc2)[C@@H](CO)N3)c1`: the inhibition was 19.2% (inactive).

For `O=C(N[C@H]1CC[C@H](CCNS(=O)(=O)c2ccc(F)cc2)O[C@H]1CO)c1cccnc1`, the inhibition was 14.1% (inactive). `C[C@@H]1CN([C@@H](C)CO)S(=O)(=O)c2ccc(C#Cc3ccc(F)cc3)cc2O[C@H]1CN(C)S(C)(=O)=O`: the inhibition was 113% (active).

Regarding `CN1c2ccc(Br)cc2[C@H]2[C@H](CCN2S(=O)(=O)c2ccccc2)[C@@H]1CO`, the inhibition is 95.5% (inactive). As for `COc1ccccc1C#Cc1cnc2c(c1)C(=O)N([C@@H](C)CO)C[C@@H](C)[C@H](CN(C)C(=O)CN(C)C)O2`, the inhibition was 36.2% (inactive). Consider `COc1ccc(NC(=O)N(C)C[C@H]2Oc3cc(-c4ccncc4)ccc3S(=O)(=O)N([C@@H](C)CO)C[C@H]2C)cc1`, for which the inhibition is 53.3% (inactive). Under `OC[C@@H]1[C@@H](c2ccc(-c3ccccc3F)cc2)[C@@H]2CN(Cc3cncnc3)CCCCN12` stands 74.2% (inactive); under `COc1ccc(CN(C)C[C@@H]2Oc3ccc(NS(=O)(=O)c4ccc(OC)cc4)cc3C(=O)N([C@H](C)CO)C[C@H]2C)cc1`, 0.955% (inactive); under `CC(=O)N(C)C[C@H]1Oc2cc(C#CCN(C)C)ccc2S(=O)(=O)N([C@H](C)CO)C[C@H]1C`, 56.9% (inactive). `CO[C@@H]1CN(C)C(=O)c2cc(NC(=O)Nc3cccc(F)c3)ccc2OC[C@H](C)N(C)C[C@@H]1C`: the inhibition is -11.1% (inactive). Under `C[C@@H]1CCCCO[C@H](CN(C)C(=O)Nc2ccc(C(F)(F)F)cc2)[C@@H](C)CN([C@@H](C)CO)C(=O)c2cc(NC(=O)Nc3cccc4ccccc34)ccc2O1` stands 87.4% (inactive); under `Cc1noc(C)c1S(=O)(=O)Nc1ccc2c(c1)C(=O)N([C@@H](C)CO)C[C@@H](C)[C@H](CN(C)C(=O)Nc1cccc3ccccc13)O2`, -148% (inactive). Under `O=C(C[C@H]1CC[C@H]2[C@@H](COC[C@H](O)CN2Cc2ccncc2)O1)NCC1CC1` stands 8.17% (inactive); under `Cc1ccccc1-c1ccc([C@H]2[C@H]3CN(S(=O)(=O)c4ccc(F)cc4)CCCCN3[C@H]2CO)cc1`, 111% (active). As for `C[C@H](CO)N1C[C@H](C)[C@@H](CN(C)C(=O)c2ccncc2)Oc2ncc(-c3ccncc3)cc2C1=O`, the inhibition is 4.66% (inactive).

Consider `CS(=O)(=O)N1[C@H](C#N)[C@H](c2ccc(C#CC3CCCC3)cc2)[C@H]1CO`, for which the inhibition was 91.5% (inactive). Take `O=C(C[C@@H]1CC[C@H]2[C@@H](COC[C@@H](O)CN2C(=O)c2ccc3c(c2)OCO3)O1)NC1CCCC1`: the inhibition was 27% (inactive). Take `O=C(CC1CC1)N1[C@@H]2CN(S(=O)(=O)c3ccc(F)cc3)c3ccccc3[C@@H]2[C@@H]1CO`: the inhibition was 19.2% (inactive).

Turning to `C[C@@H]1CCCCO[C@H](CN(C)C(=O)Nc2cccc3ccccc23)[C@@H](C)CN([C@H](C)CO)C(=O)c2cc(NS(=O)(=O)c3cccs3)ccc2O1`, the inhibition is 87.5% (inactive). In the case of `CCC(=O)N(C)C[C@H]1Oc2cc(C#CC3CC3)ccc2S(=O)(=O)N([C@@H](C)CO)C[C@@H]1C`, the inhibition was 3.97% (inactive). Under `CCCNC(=O)C[C@@H]1CC[C@@H]2[C@H](COc3ccc(NC(=O)c4cc(F)cc(F)c4)cc3C(=O)N2C)O1` stands -19.9% (inactive); under `CC(=O)N1[C@H](CO)[C@@H](c2ccc(-c3ccc(F)cc3)cc2)[C@H]1CNC(=O)C1CC1`, -36% (inactive); under `COc1ccccc1NC(=O)N[C@H]1CC[C@@H](CCn2cc(C3(O)CCCC3)nn2)O[C@@H]1CO`, 0.23% (inactive). Under `CC=Cc1ccc2n(c1=O)C[C@@H]1[C@@H](CO)[C@H](C(=O)N(C)C)[C@H]2N1CCc1ccccc1` (mixture of isomers) stands 37% (inactive); under `COc1ccccc1C#Cc1ccc([C@@H]2[C@H](CO)N3CCCCN(C(=O)C4CCCC4)C[C@@H]23)cc1`, 109% (active); under `C[C@@H]1CN([C@@H](C)CO)C(=O)c2ccccc2-c2ccccc2CO[C@H]1CN(C)C(=O)Nc1ccccc1`, 24.6% (inactive). Under `CO[C@H]1CN(C)C(=O)c2cc(NC(=O)C3CC3)ccc2OC[C@@H](C)N(CCc2ccccc2)C[C@H]1C` stands 11.1% (inactive); under `CC(C)NC(=O)N1CCCCN2[C@@H](CO)[C@@H](c3ccc(C#C[C@@H](C)O)cc3)[C@@H]2C1`, 75.5% (inactive).

Consider `C[C@H](CO)N1C[C@H](C)[C@H](CN(C)Cc2ccncc2)Oc2cc(-c3ccncc3)ccc2S1(=O)=O`, for which the inhibition was 111% (active).

As to `C[C@@H]1CCCCO[C@H](CN(C)C(=O)NC2CCCCC2)[C@H](C)CN([C@H](C)CO)C(=O)c2cc(NC(=O)Nc3ccc(F)cc3)ccc2O1`, the inhibition was 110% (active). Regarding `O=S(=O)(c1ccccc1)N1CC[C@@H]2[C@H]1c1cc(C#Cc3cccc(F)c3)ccc1N[C@@H]2CO`, the inhibition is 102% (active). Under `COc1ccccc1NC(=O)N1C[C@H](O)COC[C@H]2O[C@H](CC(=O)NCCc3ccccc3)CC[C@@H]21` stands -5.34% (inactive); under `C[C@H](O)C#Cc1ccc2c(c1)O[C@@H](CN(C)CC1CCCC1)[C@H](C)CN([C@@H](C)CO)S2(=O)=O`, 13.4% (inactive). Under `Cc1ccc(S(=O)(=O)N(C)C[C@@H]2OCCCC[C@@H](C)Oc3ccc(NC(=O)C4CCCCC4)cc3C(=O)N([C@H](C)CO)C[C@H]2C)cc1` stands 24% (inactive).

Consider `O=C(C[C@@H]1C=C[C@H](NC(=O)Nc2ccc3c(c2)OCO3)[C@H](CO)O1)NCc1ccccc1`, for which the inhibition was 17.2% (inactive). As for `Cc1ccc(S(=O)(=O)N2C[C@H](O)COC[C@H]3O[C@H](CC(=O)N[C@H]4CCN(Cc5ccccc5)C4)CC[C@@H]32)cc1`, the inhibition is -33.7% (inactive). Under `C[C@@H]1CCCCO[C@@H](CN(C)S(=O)(=O)c2ccc(F)cc2)[C@@H](C)CN([C@@H](C)CO)C(=O)c2cc(NC(=O)Nc3ccc(F)cc3)ccc2O1` stands 55.8% (inactive); under `COCCNC(=O)C[C@H]1CC[C@H]2[C@H](COc3ccc(NC(=O)C4CCOCC4)cc3C(=O)N2C)O1`, 17.3% (inactive).

For the compound `OC[C@H]1[C@H](c2ccc(-c3cccc(F)c3)cc2)[C@@H]2CN(Cc3cncnc3)CCCCN12`, the inhibition is 107% (active).

As for `COCC(=O)N1CCCCN2[C@H](CO)[C@H](c3ccc(-c4ccc(OC)cc4)cc3)[C@H]2C1`, the inhibition was 46.5% (inactive). Under `O=C(C[C@H]1CC[C@@H]2[C@H](COC[C@@H](O)CN2C(=O)Nc2cccc(F)c2)O1)NCc1ccccc1F` stands -36.9% (inactive); under `CO[C@H]1CN(C)C(=O)c2ccc(NC(C)=O)cc2OC[C@H](C)N(CC2CC2)C[C@@H]1C`, 5.22% (inactive). Under `CCCN(C)C[C@H]1Oc2cc(C#CC3CCCC3)ccc2S(=O)(=O)N([C@H](C)CO)C[C@@H]1C` stands 98.6% (active); under `CCC(=O)N(C)C[C@@H]1Oc2cc(C#CCN(C)C)ccc2S(=O)(=O)N([C@H](C)CO)C[C@H]1C`, 101% (active). On to `C[C@H]1CN([C@@H](C)CO)C(=O)c2cc(NC(=O)C3CC3)ccc2O[C@@H]1CN(C)Cc1ccc(Oc2ccccc2)cc1`, for which the inhibition is 66.9% (inactive). Under `O=C(c1ccccc1F)N1C[C@H]2[C@@H](c3ccccc31)[C@@H](CO)N2C(=O)c1ccc(F)cc1` stands 103% (active); under `COc1ccc(CNC(=O)C[C@H]2C[C@H]3c4cc(NS(C)(=O)=O)ccc4O[C@H]3[C@@H](CO)O2)cc1`, -53% (inactive). Consider `COc1cccc(S(=O)(=O)N[C@@H]2CC[C@@H](CCNC(=O)Cc3ccncc3)O[C@H]2CO)c1`, for which the inhibition was 80.6% (inactive). Under `C[C@@H]1CN([C@H](C)CO)S(=O)(=O)c2ccc(C#CCN(C)C)cc2O[C@@H]1CN(C)C` stands -35.4% (inactive); under `COc1ccc(S(=O)(=O)N(C)C[C@H]2OCCCC[C@H](C)Oc3ccc(NS(=O)(=O)c4c(C)noc4C)cc3C(=O)N([C@@H](C)CO)C[C@@H]2C)cc1`, 23.4% (inactive).
